Consider 14 molecules from PubChem BioAssay.

Assay [1] concerns XIP peptide (Xip251-270) binding. Nature of the assay: XIP fragment 251-270 binding compounds – biochemical, small-molecule microarray, fluorescence 635/667 nm, 0.1 µg/mL protein, primary screen (AID 1182). To be noted: fluorescent protein binding, 635 nm, higher = more signal, called active from +8 up or from −8 down.
A further assay concerns XIP peptide (Xip251-270). Nature of the assay: compounds binding XIP fragment 251-270 – biochemical, small-molecule microarray, fluorescence 635/667 nm, 0.5 µg/mL protein, primary screen (AID 1183). To be noted: fluorescence 635 nm, higher = more signal.
The nature of assay [2]: blood-stage malaria parasite viability loss – strain 3D7, DAPI fluorescence, 100 nL, primary screen (AID 1184).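 Further: parasites grown inside human red blood cells in medium with human serum.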 To be noted: P. falciparum 3D7 growth, 3 d, higher = more signal.
Assay [3] has as its target Homeobox protein Hox-A13 (Mus musculus) (UniProt Q62424). Put plainly: disruptors of Hoxa13 oligonucleotide interaction – biochemical, fluorescence polarization, labeled oligonucleotide, primary screen (AID 1185). To be noted: Hoxa13:DNA binding, 15 min, higher = more signal, called active from +8 up or from −8 down.
Assay [4] in a line: blockers of DNA damage checkpoint Chk1 activation – imaging, HeLa, hydroxyurea, phospho-Chk1 antibody, percent positive cells, primary screen (AID 1186). To be noted: hydroxyurea-induced phospho-Chk1 immunofluorescence imaging, higher = more signal.
A short description of assay [5]: blockers of DNA damage checkpoint Chk1 activation – imaging, HeLa, hydroxyurea, phospho-Chk1 nuclear intensity, primary screen (AID 1187). To be noted: hydroxyurea-induced phospho-Chk1 immunofluorescence imaging, higher = more signal.

Active and inactive are the calls of the source. Unless noted, how the calls were made is not given here.

Sequence of Homeobox protein Hox-A13 (Mus musculus) (Q62424 whole entry, looked up): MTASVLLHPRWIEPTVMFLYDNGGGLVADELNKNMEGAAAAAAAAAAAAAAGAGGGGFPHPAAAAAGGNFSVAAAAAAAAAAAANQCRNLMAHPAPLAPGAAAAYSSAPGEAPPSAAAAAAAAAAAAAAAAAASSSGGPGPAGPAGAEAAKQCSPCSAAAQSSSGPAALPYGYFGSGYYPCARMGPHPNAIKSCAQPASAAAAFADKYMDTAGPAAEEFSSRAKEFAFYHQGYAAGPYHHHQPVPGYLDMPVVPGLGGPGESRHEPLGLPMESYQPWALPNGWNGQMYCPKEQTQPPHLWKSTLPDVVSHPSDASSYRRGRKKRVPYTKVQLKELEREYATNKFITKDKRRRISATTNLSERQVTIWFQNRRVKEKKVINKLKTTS

For the molecule `CO[C@H]1O[C@H](CO)[C@@H](OC(=O)Nc2ccc3c(c2)OCO3)[C@H](OC(=O)c2cc3ccccc3[nH]2)[C@H]1OC(=O)c1cc2ccccc2[nH]1`, the composite z-score in assay [1] is 0.472 (inactive); with XIP peptide (Xip251-270) it was 0.374. Further, the z-score in assay [2] was -0.603; in assay [3], -4.88 (inactive); in assay [4], -0.308 (inactive); in assay [5], -0.227 (inactive).
Regarding `NC(N)=NCCCn1cc(CNC(=O)[C@@H](N)Cc2ccccc2)nn1`, the composite z-score in assay [1] is 0.196 (inactive); in the assay with XIP peptide (Xip251-270), -1.17. Further, the z-score was 0.139 in assay [2], -1.61 (inactive) in assay [3], 0.262 (inactive) in assay [4] and -0.174 (inactive) in assay [5].
For the molecule `C=CCC(OC(C)=O)[C@@H]1[C@@H](N(Cc2cc3ccccc3o2)C(=O)c2ccc(-c3ccccc3)cc2)c2cc(OCCCO)ccc2N1C(=O)c1ccc2ccccc2c1` (some centres undefined), the composite z-score in assay [1] is -0.252 (inactive); in the assay on XIP peptide (Xip251-270), -0.273. The z-score in assay [2] is -1.41; in assay [3], -0.926 (inactive); in assay [4] it was 0.347 (inactive); in assay [5] it was 0.433 (inactive).
As to `COC(=O)[C@@]1(Cc2ccccc2)[C@H]2c3cc(C(=O)N(C)C)n(CCc4ccc(O)c(OC)c4)c3C[C@H]2CN1C(=O)c1ccccc1`, the composite z-score in assay [1] is 0.132 (inactive); in the assay with XIP peptide (Xip251-270) it was -0.358. Also, the z-score was 0.692 in assay [2], -0.394 (inactive) in assay [3], 0.727 (inactive) in assay [4] and 0.652 (inactive) in assay [5].
For `COc1ccc([Si](C)(C)[C@H]2[C@H](CC(=O)N(CCO)Cc3ccccc3)O[C@@]3(C(=O)N(Cc4cccc(N5CCOC5=O)c4)c4ccccc43)[C@@H]2C)cc1`, the composite z-score in assay [1] was 0.114 (inactive); with XIP peptide (Xip251-270) it was 0.77. For the same molecule, the z-score was -2.69 in assay [2], -2.33 (inactive) in assay [3], -0.178 (inactive) in assay [4] and -0.157 (inactive) in assay [5].
With `O=C1O[C@H](c2ccccc2)[C@H](c2ccccc2)N2[C@H]1[C@@H](C(=O)Nc1nc3ccccc3s1)[C@]1(C(=O)Nc3ccc(C#CC4(O)CCCCCC4)cc31)[C@H]2c1ccccc1OCCO`, the values for the composite z-score (in assay [1]; with XIP peptide (Xip251-270)) were 0.0536 (inactive) and 0.812, respectively. Besides, the z-score in assay [2] was -2.09; in assay [3], 2.05 (inactive); in assay [4] it was 0.66 (inactive); in assay [5] it was 0.976 (inactive).
For `[N-]=[N+]=Nc1ccccc1C[C@]1(C(=O)N2CCOCC2)N=C(c2ccc(OCCCO)cc2)O[C@H]1c1ccccc1`, the composite z-score in assay [1] was 0.511 (inactive); in the assay with XIP peptide (Xip251-270), 0.748. In addition, the z-score in assay [2] is -2.03; in assay [3], -5.32 (inactive); in assay [4] it was -0.47 (inactive); in assay [5] it was -0.106 (inactive).
Turning to `COc1ccc([Si](C)(C)[C@H]2[C@H](CCO)O[C@@]3(C(=O)N(Cc4cccc(N5C(=O)COc6ccccc65)c4)c4ccccc43)[C@@H]2C)cc1`, the composite z-score in assay [1] was 0.595 (inactive); with XIP peptide (Xip251-270), 0.649. The z-score was -2.8 in assay [2], -1.2 (inactive) in assay [3], -0.327 (inactive) in assay [4] and 0.208 (inactive) in assay [5].
Turning to `COc1ccc(CN(C2=CC[C@@]3(C(N)=O)C(=O)C(Cl)=C(Cl)C(=O)[C@@]3(C#N)C2)S(=O)(=O)c2ccc(Br)cc2)cc1`, the composite z-score in assay [1] was 0.68 (inactive); in the assay on XIP peptide (Xip251-270), 0.923. For the same molecule, the z-score in assay [2] was 0.435; in assay [3], -6.44 (inactive); in assay [4], -0.207 (inactive); in assay [5] it was -0.179 (inactive).
For `O=C1O[C@@H](c2ccccc2)[C@@H](c2ccccc2)N2[C@@H](c3ccccc3OCCO)[C@]3(C(=O)Nc4ccc(C#CCCO)cc43)[C@@H](C(=O)N3CCCCCCC3)[C@H]12`, the composite z-score in assay [1] was 8.49 (active); with XIP peptide (Xip251-270) it was 1.02. The z-score in assay [2] is -2.23; in assay [3], 3.66 (inactive); in assay [4] it was -0.333 (inactive); in assay [5] it was -0.462 (inactive).
In the case of `O=C1O[C@H](c2ccccc2)[C@H](c2ccccc2)N2[C@H]1[C@@H](C(=O)O)[C@]1(C(=O)Nc3ccc(C#CC4=CCCCC4)cc31)[C@H]2c1ccc(O)cc1`, the values for the composite z-score (in assay [1]; in the assay with XIP peptide (Xip251-270)) were 0.406 (inactive) and 0.617, respectively. The z-score in assay [2] was -0.628; in assay [3], -5.74 (inactive); in assay [4], -0.0146 (inactive); in assay [5], -0.19 (inactive).
With `CCOC(=O)C[C@H]1[C@H](OC(=O)c2cc3ccccc3oc2=O)[C@@H](NC(=O)c2ccc(-c3ccccc3)cc2)c2cc(OCCCO)ccc2N1C(=O)c1ccccc1`, the composite z-score is 0.411 (inactive) in assay [1] and 0.701 in the assay with XIP peptide (Xip251-270). Moreover, the z-score was -1.95 in assay [2], 0.455 (inactive) in assay [3], 0.443 (inactive) in assay [4] and 0.769 (inactive) in assay [5].
`COc1cc(OC)c(C(O)C2C=CC3C(=O)N(C)C(=O)C3N2NC(=O)OC(C)(C)C)cc1Br` (centres undefined): the composite z-score is -0.121 (inactive) in assay [1] and 0.759 with XIP peptide (Xip251-270). Moreover, the z-score in assay [2] was -0.107; in assay [3], -2.6 (inactive); in assay [4] it was 0.111 (inactive); in assay [5], -0.0533 (inactive).
For the molecule `COCCOC(=O)N1C(=O)[C@@]2(c3cc(C#CC4=CCCCC4)ccc31)[C@H](c1ccc(OCCO)cc1)N1[C@H](c3ccccc3)[C@H](c3ccccc3)OC(=O)[C@H]1[C@@H]2C(=O)N1CCN(c2ncccn2)CC1`, the values for the composite z-score (in assay [1]; in the assay on XIP peptide (Xip251-270)) were 0.975 (inactive) and 0.278, respectively. Further, the z-score in assay [2] is -2.19; in assay [3], 2.06 (inactive); in assay [4], 0.313 (inactive); in assay [5] it was 0.448 (inactive).
